# Screening results as filed in PubChem BioAssay.
# The entries come from a sample that favours hits as a whole.
# IDE exosite inh: exo-site inhibitors of human IDE, primary screen, biochemical, fluorescence anisotropy, probe displacement. AID 1259349, 2017. z-score at 20 µM. purified IDE, FL-6b probe fluorescence polarization; active compounds read low. Insulin-degrading enzyme (Homo sapiens), P14735. 6.3% of 17,000 active;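 active = z-score of -3 or lower, meaning strong loss of probe binding signal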;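 also: His-tagged human IDE residues 42-1019 made in E. coli with 30 nM FL-6b probe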
# Target sequence (P14735 42-1019 limits assumed): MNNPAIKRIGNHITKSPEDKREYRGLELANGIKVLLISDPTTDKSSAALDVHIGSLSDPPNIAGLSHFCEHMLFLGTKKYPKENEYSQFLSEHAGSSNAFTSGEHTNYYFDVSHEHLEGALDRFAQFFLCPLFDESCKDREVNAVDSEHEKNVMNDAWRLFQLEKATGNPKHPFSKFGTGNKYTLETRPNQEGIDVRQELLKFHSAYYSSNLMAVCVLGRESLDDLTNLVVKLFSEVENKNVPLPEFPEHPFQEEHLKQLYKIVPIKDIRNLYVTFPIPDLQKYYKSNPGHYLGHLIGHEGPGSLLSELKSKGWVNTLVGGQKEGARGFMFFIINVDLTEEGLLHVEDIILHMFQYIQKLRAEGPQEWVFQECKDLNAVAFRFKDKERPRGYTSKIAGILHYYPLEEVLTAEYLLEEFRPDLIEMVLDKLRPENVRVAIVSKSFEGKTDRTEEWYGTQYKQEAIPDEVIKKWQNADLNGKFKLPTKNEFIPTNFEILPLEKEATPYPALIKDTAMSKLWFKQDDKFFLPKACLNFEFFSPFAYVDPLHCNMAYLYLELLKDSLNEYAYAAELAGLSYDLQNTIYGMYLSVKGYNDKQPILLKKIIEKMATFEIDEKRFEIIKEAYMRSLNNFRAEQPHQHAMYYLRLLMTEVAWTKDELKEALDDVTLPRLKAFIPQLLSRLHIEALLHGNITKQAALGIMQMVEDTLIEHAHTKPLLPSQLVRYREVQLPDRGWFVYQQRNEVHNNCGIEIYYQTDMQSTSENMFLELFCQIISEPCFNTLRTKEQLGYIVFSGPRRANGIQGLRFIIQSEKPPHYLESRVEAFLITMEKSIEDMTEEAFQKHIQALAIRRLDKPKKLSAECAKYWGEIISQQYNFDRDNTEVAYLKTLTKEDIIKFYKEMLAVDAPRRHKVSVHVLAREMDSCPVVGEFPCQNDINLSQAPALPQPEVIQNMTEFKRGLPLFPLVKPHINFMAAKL
# The depositor's hits bear a star.
SMILES,IDE exosite inh
O=C1CN(S(=O)(=O)Cc2ccccc2)C[C@@H]2[C@H](c3ccc(C#Cc4cccnc4)cc3)[C@H](CO)N12,-0.39
N#C[C@H]1N[C@H](CO)[C@@H]1c1ccc(-c2ccccc2F)cc1,-4.4*
CC(C)NC(=O)N1CCCCN2[C@@H](CO)[C@@H](c3ccc(C#C[C@H](C)O)cc3)[C@@H]2C1,0.3
CS(=O)(=O)N1CC(=O)N2[C@@H](CO)[C@@H](c3ccc(Br)cc3)[C@@H]2C1,-1.1
O=S(=O)(c1ccccc1)N1CCCCN2[C@H](C1)[C@H](c1ccc(C#Cc3ccccc3)cc1)[C@@H]2CO,3.5
COc1ccc2c3c(n(C)c2c1)[C@H](CO)N(C(=O)CN1CCOCC1)CC31CCN(Cc2ccncc2)CC1,-0.44
O=C(Nc1ccccc1F)N1CC(=O)N2[C@@H](CO)[C@@H](c3ccc(C#Cc4ccc(F)cc4)cc3)[C@@H]2C1,0.6
C[C@H](O)C#Cc1ccc([C@H]2[C@@H](CO)N3CCCCN(C(=O)Nc4ccccc4)C[C@@H]23)cc1,2.3
OC[C@H]1[C@@H](c2ccc(C#Cc3ccccc3F)cc2)[C@@H]2CN(Cc3cncnc3)CCCCN12,-15*
CCN1Cc2cc(C(=O)Nc3nccs3)nc(-c3cccc(C4=CCCC4)c3)c2[C@H]1CCO,0.62
O=C(CC1CC1)N1CC(=O)N2[C@H](C1)[C@H](c1ccc(C#Cc3ccccc3)cc1)[C@@H]2CO,-16*
Cc1ccccc1-c1ccc([C@@H]2[C@@H](CO)N3CCCCN(C(=O)NC4CCCC4)C[C@H]23)cc1,-15*
CCC(=O)N1[C@@H]2c3ccc(C4=CCCCC4)c(=O)n3C[C@@H]2[C@@H](CO)[C@@H]1C(=O)NCc1ccc(F)cc1,-0.42
COc1ccc(-c2ccc([C@H]3[C@@H](CO)N(C(=O)CN(C)C)[C@H]3C#N)cc2)cc1,2.9
CCC(=O)N1CCCCN2[C@H](C1)[C@@H](c1ccc(C#Cc3ccccc3F)cc1)[C@@H]2CO,-6.5*
CN(C[C@H]1[C@H](c2ccccc2)[C@@H](CO)N1C(=O)c1ccccc1)C(=O)C1CC1,-0.24
CC(=O)N1CCCCN2[C@H](C1)[C@H](c1ccc(-c3ccccc3)cc1)[C@@H]2CO,0.47
O=C(c1ccccn1)N1CC(=O)N2[C@H](CO)[C@@H](c3ccc(C#Cc4ccccc4)cc3)[C@@H]2C1,-7.3*
O=S(=O)(Cc1ccccc1)N1CCCCN2[C@H](CO)[C@@H](c3ccc(-c4cncnc4)cc3)[C@@H]2C1,3
CS(=O)(=O)N1CCCCN2[C@H](CO)[C@@H](c3ccc(C#Cc4ccccn4)cc3)[C@@H]2C1,-1.6
COc1ccc(C#Cc2ccc([C@@H]3[C@H]4CN(C(=O)c5ccccc5)CC(=O)N4[C@H]3CO)cc2)cc1,2.1
Cc1cccc(-c2ccc([C@H]3[C@H](CO)N4CCCCN(Cc5ccncc5)C[C@@H]34)cc2)c1,-3.7*
O=C(c1ccncc1)N1CC2(C1)[C@H](c1ccccc1)[C@@H](CO)N2CC1CC1,-1.1
COc1cccc(-c2ccc([C@H]3[C@H](CO)N4C(=O)CN(C(=O)c5cccnc5)C[C@@H]34)cc2)c1,-1.9
CO[C@@H](CN(C)Cc1cc(F)ccc1F)[C@H](C)CN([C@@H](C)CO)S(=O)(=O)c1ccc(C)cc1,1.6
SMILES,IDE exosite inh
O=C(NC1CCCC1)N1CCCCN2[C@@H](CO)[C@@H](c3ccc(-c4ccccc4)cc3)[C@@H]2C1,-7*
C[C@@H](NC(=O)C[C@@H]1C=C[C@@H](NC(=O)c2cccnc2)[C@H](CO)O1)c1ccccc1,0.18
COc1ccc2c3c(n(C)c2c1)[C@H](CO)N(C(=O)c1ccccc1)CC31CCN(C(=O)c2ccccc2)CC1,1
C[C@@H]1CN([C@@H](C)CO)C(=O)c2cc(NC(=O)Nc3cccc4ccccc34)ccc2O[C@@H](C)CCCCO[C@@H]1CN(C)S(=O)(=O)c1cn(C)cn1,-3.9*
O=C(Cc1ccccc1)N1CC(=O)N2[C@H](CO)[C@H](c3ccc(C#Cc4ccccc4)cc3)[C@H]2C1,-1.3
O=C(C1CCOCC1)N1CC(=O)N2[C@@H](CO)[C@H](c3ccc(/C=C/c4ccccc4)cc3)[C@@H]2C1,-4.5*
O=C(C[C@H]1C=C[C@@H](NS(=O)(=O)c2ccc(F)cc2)[C@H](CO)O1)N1CCc2ccccc2C1,-0.82
COc1ccc2c3c(n(C)c2c1)[C@H](CO)N(Cc1cccnc1)CC31CCN(C(=O)NC(C)C)CC1,-3*
COCC(=O)NC[C@H]1[C@H](c2ccc(C3=CCCC3)cc2)[C@@H](CO)N1C(=O)C1CC1,4
CCCNC[C@@H]1[C@@H](c2ccc(C3=CCCC3)cc2)[C@@H](CO)N1C(=O)C1CCCC1,2.2
COc1cccc(C(=O)Nc2ccc3c(c2)C(=O)N(C)[C@H]2CC[C@@H](CC(=O)NCc4ccc(F)cc4)O[C@H]2CO3)c1,-2.9
C[C@@H](NC(=O)C[C@H]1CC[C@H]2[C@H](COc3ccc(NC(=O)C4CCOCC4)cc3C(=O)N2C)O1)c1ccccc1,-1.1
C[C@H]1CN([C@@H](C)CO)C(=O)c2cc(N(C)C)ccc2O[C@@H]1CN(C)Cc1ccc(Oc2ccccc2)cc1,-0.87
COc1ccccc1-c1ccc2c(c1)O[C@@H](CN(C)CC1CCOCC1)[C@@H](C)CN([C@H](C)CO)S2(=O)=O,-0.45
C[C@H](CO)N1C[C@H](C)[C@@H](CN(C)C(=O)Cc2ccccn2)Oc2ncc(-c3cccc(C(=O)N(C)C)c3)cc2C1=O,-0.23
CN1CCCCN2[C@H](CO)[C@@H](c3ccc(-c4ccccc4)cc3)[C@H]2C1,-0.23
O=C(c1ccccc1F)N1CC(=O)N2[C@H](CO)[C@@H](c3ccc(-c4ccccc4)cc3)[C@H]2C1,0.85
COc1ccccc1C#Cc1ccc2c(c1)[C@@H]1NCC[C@@H]1[C@H](CO)N2,1.2
CO[C@H](CN(C)S(=O)(=O)c1ccc(F)cc1)[C@@H](C)CN(Cc1ccccc1Cl)[C@H](C)CO,-0.079
CCS(=O)(=O)N1CC(=O)N2[C@@H](CO)[C@H](c3ccc(-c4ccccc4C)cc3)[C@@H]2C1,-5.8*
CN(C)C(=O)C[C@H]1CC[C@@H]2[C@H](COC[C@H](O)CN2C(=O)C2CCOCC2)O1,0.014
O=C(NCC[C@@H]1CC[C@@H](NC(=O)C2CCOCC2)[C@@H](CO)O1)c1cc(Cl)cc(Cl)c1,1.1
O=C(c1ccccc1)N1CC(=O)N2[C@H](C1)[C@@H](c1ccc(C#Cc3ccccc3)cc1)[C@@H]2CO,0.44
COc1ccccc1-c1ccc([C@@H]2[C@@H](C#N)N(C(=O)CN(C)C)[C@H]2CO)cc1,-12*
Cc1noc(C)c1NC(=O)Nc1ccc2c(c1)C(=O)N(C)[C@@H]1CC[C@@H](CC(=O)N[C@@H]3CCN(Cc4ccccc4)C3)O[C@H]1CO2,0.24
SMILES,IDE exosite inh
N#C[C@@H]1[C@H](c2ccc(C3=CCCCC3)cc2)[C@H](CO)N1S(=O)(=O)c1ccccc1,-0.23
COCC#Cc1ccc([C@H]2[C@@H](CO)N3CCCCN(C(=O)NC4CCCC4)C[C@@H]23)cc1,-1.2
CCC(=O)N1C[C@H](C)[C@H](OC)CN(C)C(=O)c2cc(NC(=O)Nc3ccc(Cl)cc3)ccc2OC[C@H]1C,0.051
COc1ccc(-c2ccc([C@H]3[C@@H](CO)N4C(=O)CN(C(=O)NC(C)C)C[C@H]34)cc2)cc1,-0.41
CNC[C@@H]1Oc2c(NS(=O)(=O)c3ccc(Cl)cc3)cccc2C(=O)N([C@@H](C)CO)C[C@H]1C,-1.1
O=C(CN1CCOCC1)N1CCCCN2[C@H](CO)[C@@H](c3ccc(Br)cc3)[C@@H]2C1,1.1
CS(=O)(=O)Nc1ccc2c(c1)[C@@H]1C[C@@H](CC(=O)NCCc3ccccc3)O[C@@H](CO)[C@@H]1O2,-0.96
